Several values for one entry are separate records, joined by “and”; a condition that tells them apart may be missing. Equal entries are not always repeated. Among all 5,500 compounds or so, about 2,000 (36%) were called active. Inconclusive results (about 18%) are left out. Rule as the data show it: active = normalized growth mostly below about 0.91 (no sharp cut-off); inconclusive = no clear call, values can overlap the other calls; inactive = mostly above about 0.92. The list shows a part of the results.
Test: chemical genetic growth profiling, strain panel (AID 1159580);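 also: tested at 20 µM; growth read once vehicle control cultures reached saturation at 30 °C; 1 = growth at the plate median or of vehicle wells; lower values mean less growth of the strain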
Conditions: S. cerevisiae deletion strains, growth OD
[1] = locus YBR229C, strain ROT2, active compounds read low
[2] = locus YDL101C, strain DUN1, active compounds read low
[3] = locus YHR030C, strain SLT2, active compounds read low
[4] = locus YJR075W, strain HOC1, active compounds read low
[5] = locus YLR039C, strain RIC1, active compounds read low
[6] = locus YNL153C, strain GIM3, active compounds read low
[7] = locus YPL241C, strain CIN2, active compounds read low

Measured: normalized growth

NC(=O)C1=C(O)C(=O)N(C2CCCCC2)C1
inactive: locus YAL013W, strain DEP1, active compounds read low 0.992 | [1] 1.01 | [2] 1.02 | locus YDR150W, strain NUM1, active compounds read low 1.03 | locus YEL061C, strain CIN8, active compounds read low 0.995 | locus YGR078C, strain PAC10, active compounds read low 1 | [3] 1.05 | locus YHR087W, strain rtc3, active compounds read low 0.99 | locus YJR043C, strain POL32, active compounds read low 1.02 | [4] 1.01 | locus YKL190W, strain CNB1, active compounds read low 1.01 | [5] 1.02 | locus YLR058C, strain SHM2 (second series), active compounds read low 1.01 | locus YLR085C, strain ARP6, active compounds read low 1.03 | locus YLR262C, strain YPT6, active compounds read low 1 | locus YML094W, strain GIM5, active compounds read low 1 | locus YMR219W, strain ESC1, active compounds read low 1.01 | locus YMR263W, strain SAP30, active compounds read low 1 | [6] 1.01 | locus YNL298W, strain CLA4 (second series), active compounds read low 1.02 | locus YNL322C, strain KRE1, active compounds read low 0.998 | locus YNR030W, strain Alg12, active compounds read low 1.03 | locus YPL055C, strain LGE1, active compounds read low 0.999 | [7] 0.974 | locus YPR135W, strain CTF4, active compounds read low 1.06

O=c1c(O)cccc2cc(O)c(O)c(O)c12
active: locus YAL021C, strain ccr4, active compounds read low 0.082 | locus YAL026C, strain drs2, active compounds read low 0.425 | locus YAL030W, strain snc1, active compounds read low 0.884 | locus YBL061C, strain skt5, active compounds read low 0.798 | locus YBR009C, strain hhf1, active compounds read low 0.76 | locus YBR023C, strain chs3, active compounds read low 0.668 | locus YBR171W, strain sec66, active compounds read low 0.881 | [1] 0.844 | locus YBR231C, strain swc5, active compounds read low 0.623 | locus YBR279W, strain paf1, active compounds read low 0.856 | locus YCL011C, strain gbp2, active compounds read low 0.859 | locus YCL016C, strain dcc1, active compounds read low 0.858 | locus YCL029C, strain bik1, active compounds read low 0.443 | locus YCL061C, strain MRC1, active compounds read low 0.833 | locus YCL069W, strain vba3, active compounds read low 0.858 | locus YCR088W, strain abp1, active compounds read low 0.875 | locus YDL035C, strain GPR1, active compounds read low 0.678 | locus YDL074C, strain BRE1, active compounds read low 0.497 | [2] 0.457 | locus YDL185W, strain tfp1, active compounds read low 0.501 | locus YDL192W, strain arf1, active compounds read low 0.742 | locus YDR069C, strain doa4, active compounds read low 0.166 | locus YDR101C, strain arx1, active compounds read low 0.479 | locus YDR137W, strain rgp1, active compounds read low 0.126 | locus YDR159W, strain sac3, active compounds read low 0.149 | locus YDR162C, strain NBP2, active compounds read low 0.515 | locus YDR195W, strain ref2 0.692 | locus YDR297W, strain sur2, active compounds read low 0.877 | locus YDR318W, strain mcm21, active compounds read low 0.885 | locus YDR334W, strain swr1, active compounds read low 0.515 | locus YDR335W, strain msn5, active compounds read low 0.18 | locus YDR388W, active compounds read low 0.855 | locus YDR392W, strain spt3, active compounds read low 0.738 | locus YDR502C, strain sam2, active compounds read low 0.569 | locus YEL003W, strain gim4, active compounds read low 0.671 | locus YEL037C, strain rad23, active compounds read low 0.716 | locus YEL061C, strain CIN8 (second series), active compounds read low 0.878 | locus YER015W, strain faa2, active compounds read low 0.593 | locus YER016W, strain bim1, active compounds read low 0.904 | locus YER111C, strain swi4, active compounds read low 0.22 | locus YER155C, strain BEM2 (second series), active compounds read low 0.489 | locus YER155C, strain BEM2, active compounds read low 0.664 | locus YER167W, strain BCK2, active compounds read low 0.865 | locus YFR010W, strain ubp6, active compounds read low 0.509 | locus YGL078C, strain dbp3, active compounds read low 0.841 | locus YGL086W, strain mad1, active compounds read low 0.758 | locus YGL167C, strain pmr1, active compounds read low 0.757 | locus YGL173C, strain kem1, active compounds read low 0.497 | locus YGL248W, strain PDE1, active compounds read low 0.775 | locus YGL253W, strain hxk2, active compounds read low 0.71 | locus YGR135W, strain pre9, active compounds read low 0.822 | locus YGR252W, strain gcn5, active compounds read low 0.716 | locus YHR013C, strain ard1, active compounds read low 0.577 | locus YHR027C, strain rpn1, active compounds read low 0.554 | [3] 0.898 and 0.73 | locus YHR079C, strain IRE1 (second series), active compounds read low 0.182 | locus YHR079C, strain IRE1, active compounds read low 0.654 | locus YHR129C, strain ARP1, active compounds read low 0.693 | locus YHR142W, strain chs7, active compounds read low 0.536 | locus YHR200W, strain rpn10, active compounds read low 0.817 | locus YIL066C, strain RNR3, active compounds read low 0.768 | locus YIL073C, strain SPO22, active compounds read low 0.508 | locus YIL125W, strain kgd1, active compounds read low 0.783 | locus YIR030C, strain dcg1, active compounds read low 0.812 | locus YJL092W, strain hpr5, active compounds read low 0.9 | locus YJL095W, strain BCK1 (second series), active compounds read low 0.754 | locus YJL095W, strain BCK1, active compounds read low 0.105 and 0.759 | locus YJL115W, strain asf1, active compounds read low 0.894 | locus YJL129C, strain trk1, active compounds read low 0.547 | locus YJL134W, strain LCB3, active compounds read low 0.872 | locus YJL154C, strain vps35, active compounds read low 0.816 | locus YJL164C, strain tpk1, active compounds read low 0.714 | locus YJL166W, strain qcr8, active compounds read low 0.802 | locus YJL187C, strain SWE1 (second series), active compounds read low 0.22 | locus YJL187C, strain SWE1, active compounds read low 0.813 | locus YJR066W, strain TOR1, active compounds read low 0.684 | [4] 0.82 | locus YKL009W, strain mrt4, active compounds read low 0.345 | locus YKL068W, active compounds read low 0.928 | locus YKL085W, strain MDH1 (second series), active compounds read low 0.818 | locus YKL085W, strain MDH1, active compounds read low 0.818 | locus YKL160W, strain elf1, active compounds read low 0.853 | locus YKR001C, strain vps1, active compounds read low 0.818 | locus YKR026C, strain gcn3, active compounds read low 0.915 | locus YLL001W, strain dnm1, active compounds read low 0.699 | locus YLL026W, active compounds read low 0.841 | locus YLL041C, strain sdh2, active compounds read low 0.902 | locus YLR027C, strain aat2, active compounds read low 0.815 | [5] 0.481 | locus YLR058C, strain SHM2, active compounds read low 0.22 | locus YLR113W, strain HOG1, active compounds read low 0.51 | locus YLR221C, strain rsa3, active compounds read low 0.78 | locus YLR258W, strain gsy2, active compounds read low 0.83 | locus YLR262C, strain YPT6 (second series), active compounds read low 0.485 | locus YLR268W, strain sec22, active compounds read low 0.515 | locus YLR320W, strain mms22, active compounds read low 0.595 | locus YLR330W, strain CHS5, active compounds read low 0.852 | locus YLR342W, strain FKS1 (second series), active compounds read low 0.564 | locus YLR342W, strain FKS1, active compounds read low 0.764 | locus YLR357W, strain rsc2, active compounds read low 0.632 | locus YLR370C, strain arc18, active compounds read low 0.656 | locus YLR371W, strain rom2, active compounds read low 0.746 | locus YLR384C, strain iki3, active compounds read low 0.799 | locus YLR418C, strain cdc73, active compounds read low 0.458 | locus YML016C, strain PPZ1, active compounds read low 0.583 | locus YML032C, strain rad52, active compounds read low 0.522 | locus YML120C, strain ndi1, active compounds read low 0.0997 | locus YML124C, strain tub3, active compounds read low 0.839 | locus YMR058W, strain fet3, active compounds read low 0.179 | locus YMR129W, active compounds read low 0.919 | locus YMR205C, strain PFK2, active compounds read low 0.511 | locus YMR223W, strain ubp8, active compounds read low 0.838 | locus YMR231W, strain pep5, active compounds read low 0.183 | locus YMR307W, strain GAS1, active compounds read low 0.586 | locus YNL067W, strain RPL9B, active compounds read low 0.699 | locus YNL071W, strain lat1, active compounds read low 0.833 | [6] 0.511 | locus YNL183C, strain NPR1, active compounds read low 0.66 | locus YNL209W, strain ssb2, active compounds read low 0.398 | locus YNL233W, strain BNI4, active compounds read low 0.741 | locus YNL248C, strain rpa49, active compounds read low 0.811 | locus YNL250W, strain rad50, active compounds read low 0.76 | locus YNL271C, strain bni1, active compounds read low 0.841 | locus YNL322C, strain KRE1 (second series), active compounds read low 0.237 | locus YNR049C, strain mso1, active compounds read low 0.898 | locus YNR052C, strain pop2, active compounds read low 0.185 | locus YOL006C, strain TOP1, active compounds read low 0.423 | locus YOL147C, strain pex11, active compounds read low 0.689 | locus YOR001W, strain rrp6, active compounds read low 0.686 | locus YOR061W, strain CKA2, active compounds read low 0.734 | locus YOR069W, strain VPS5, active compounds read low 0.775 | locus YOR070C, strain gyp1, active compounds read low 0.901 | locus YOR080W, strain dia2, active compounds read low 0.553 | locus YOR083W, strain WHI5, active compounds read low 0.737 | locus YOR106W, strain vam3, active compounds read low 0.367 | locus YOR144C, strain elg1, active compounds read low 0.545 | locus YOR184W, strain ser1, active compounds read low 0.636 | locus YOR231W, strain MKK1, active compounds read low 0.665 | locus YOR265W, strain rbl2, active compounds read low 0.871 | locus YOR270C, strain vph1, active compounds read low 0.16 | locus YOR290C, strain snf2, active compounds read low 0.105 | locus YPL051W, strain arl3, active compounds read low 0.525 | locus YPL078C, strain atp4, active compounds read low 0.284 | locus YPL106C, strain sse1, active compounds read low 0.747 | locus YPL240C, strain hsp82, active compounds read low 0.864 | [7] 0.841 | locus YPL256C, strain CLN2, active compounds read low 0.601 | locus YPR141C, strain kar3, active compounds read low 0.607 | locus YPR163C, strain tif3, active compounds read low 0.884 | locus YPR167C, strain met16, active compounds read low 0.871 | strain wtn01, active compounds read low 0.761
inactive: locus YBR021W, strain FUR4, active compounds read low 0.921 | locus YDL005C, strain med2, active compounds read low 0.978 | locus YDL040C, strain nat1, active compounds read low 0.946 | locus YDR001C, strain nth1, active compounds read low 0.925 | locus YER110C, active compounds read low 1.02 | locus YGL227W, strain vid30, active compounds read low 0.954 | locus YGL240W, strain doc1, active compounds read low 0.968 | locus YHR094C, strain hxt1, active compounds read low 0.98 | locus YJL168C, strain set2, active compounds read low 0.966 | locus YKR091W, strain srl3, active compounds read low 0.939 | locus YLR102C, strain apc9, active compounds read low 1.02 | locus YMR078C, strain ctf18, active compounds read low 0.971 | locus YMR125W, strain sto1, active compounds read low 0.955 | locus YNL298W, strain CLA4, active compounds read low 0.969 | locus YNL307C, strain MCK1, active compounds read low 0.959 | locus YOL012C, strain htz1 0.272 | locus YOR136W, strain idh2, active compounds read low 0.925 | locus YOR316C, strain cot1, active compounds read low 1 | locus YPR119W, strain clb2, active compounds read low 1.01

Source: PubChem BioAssay AID1159580 (chemical genetic matrix, 2015)
